# Results reported in PubChem BioAssay (Tox21).
# Results filed as inconclusive are left out. Where a call stands in place of a potency, no number is given. A number with no mark means an inactive call. The source made the active and inactive calls. The call rests on the fitted dose curve; in most records, active means well fitted curve in the direction sought with a large enough effect in the repeat runs; inconclusive means weak or mixed curves; inactive means no such curve, though single readings can be large; an effect the other way counts as inactive or inconclusive.
# Tests used:
# [1] = molecular target: Cytochrome P450 2D6 (Homo sapiens) (UniProt P10635); assay: Cytochrome P450 Family 2 Subfamily D Member 6 (CYP2D6) small molecule antagonists: luciferase reporter qHTS assay (AID 1671196); further: nearly all actives have a fitted effect of over 50% in size
# Sequence of Cytochrome P450 2D6 (Homo sapiens) (P10635 whole entry, looked up): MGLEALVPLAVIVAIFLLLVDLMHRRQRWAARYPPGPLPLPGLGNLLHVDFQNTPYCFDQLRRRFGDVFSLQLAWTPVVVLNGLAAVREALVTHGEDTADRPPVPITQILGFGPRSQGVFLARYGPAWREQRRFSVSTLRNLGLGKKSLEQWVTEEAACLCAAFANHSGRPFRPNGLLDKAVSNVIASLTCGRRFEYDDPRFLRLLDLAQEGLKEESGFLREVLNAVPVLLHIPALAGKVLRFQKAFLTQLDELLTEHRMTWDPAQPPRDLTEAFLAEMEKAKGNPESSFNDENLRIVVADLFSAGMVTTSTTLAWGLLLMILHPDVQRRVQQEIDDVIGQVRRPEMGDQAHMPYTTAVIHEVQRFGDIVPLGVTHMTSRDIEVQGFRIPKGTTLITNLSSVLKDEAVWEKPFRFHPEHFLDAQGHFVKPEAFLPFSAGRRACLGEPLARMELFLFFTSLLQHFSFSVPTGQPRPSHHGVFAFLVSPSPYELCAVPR
# How it was run: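 Each well received CYP2D6 with its proluciferin substrate and chemical, sat 10 min, then got NADPH regeneration solution for 1 h at room temperature. Luminescence in RLU served as the activity measure.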
# [2] = molecular target: Cytochrome P450 2C19 (Homo sapiens) (UniProt P33261); assay: Cytochrome P450 Family 2 Subfamily C Member 19 (CYP2C19) small molecule antagonists: luciferase reporter qHTS assay (AID 1671197); further: nearly all actives have a fitted effect of over 65% in size
# Sequence of Cytochrome P450 2C19 (Homo sapiens) (P33261 whole entry, looked up): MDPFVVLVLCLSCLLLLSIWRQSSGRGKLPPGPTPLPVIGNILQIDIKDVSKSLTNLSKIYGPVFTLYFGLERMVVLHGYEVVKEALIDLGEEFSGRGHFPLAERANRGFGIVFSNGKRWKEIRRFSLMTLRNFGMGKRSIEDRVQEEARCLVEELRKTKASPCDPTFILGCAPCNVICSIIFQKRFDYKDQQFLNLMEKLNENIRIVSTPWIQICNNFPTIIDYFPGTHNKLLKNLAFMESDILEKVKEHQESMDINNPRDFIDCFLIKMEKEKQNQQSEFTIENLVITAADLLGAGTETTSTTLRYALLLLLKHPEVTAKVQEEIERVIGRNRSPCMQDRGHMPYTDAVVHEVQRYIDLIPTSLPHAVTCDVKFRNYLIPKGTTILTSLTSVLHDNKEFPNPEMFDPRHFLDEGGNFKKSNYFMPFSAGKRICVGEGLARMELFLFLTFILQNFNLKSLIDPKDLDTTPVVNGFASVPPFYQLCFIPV
# How it was run: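 CYP2C19 P450-Glo, 1536-well qHTS. Cpd + enzyme/proluciferin substrate 10 min RT; + NADPH regen, 37C 1 h; stop with luciferin detection reagent, 20 min RT, luminescence (RLU). Pos ctrl ketoconazole.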
# [3] = molecular target: Cytochrome P450 2C9 (Homo sapiens) (UniProt P11712); assay: Cytochrome P450 Family 2 Subfamily C Member 9 (CYP2C9) small molecule antagonists: luciferase reporter qHTS assay (AID 1671198); further: nearly all actives have a fitted effect of over 50% in size
# Sequence of Cytochrome P450 2C9 (Homo sapiens) (P11712 whole entry, looked up): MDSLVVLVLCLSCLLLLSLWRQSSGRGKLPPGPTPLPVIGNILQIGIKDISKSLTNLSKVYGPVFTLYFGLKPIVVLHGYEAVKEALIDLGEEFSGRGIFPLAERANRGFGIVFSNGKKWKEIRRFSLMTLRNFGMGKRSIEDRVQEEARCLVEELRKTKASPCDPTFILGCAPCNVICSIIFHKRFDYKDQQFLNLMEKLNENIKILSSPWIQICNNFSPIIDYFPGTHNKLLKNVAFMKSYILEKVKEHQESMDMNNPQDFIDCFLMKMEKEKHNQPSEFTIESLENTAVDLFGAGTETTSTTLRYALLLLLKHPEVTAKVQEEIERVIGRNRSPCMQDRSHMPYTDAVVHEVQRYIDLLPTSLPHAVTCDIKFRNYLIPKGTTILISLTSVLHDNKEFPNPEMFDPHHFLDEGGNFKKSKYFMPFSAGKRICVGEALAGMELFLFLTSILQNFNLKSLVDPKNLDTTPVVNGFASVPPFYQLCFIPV
# How it was run: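 P450-Glo proluciferin substrate with CYP2C9 enzyme; 10 min RT preincubation, then NADPH regeneration 1 h at 37C; luciferin detection reagent 20 min RT, luminescence in relative luminescence units.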
# [4] = molecular target: Cytochrome P450 1A2 (Homo sapiens) (UniProt P05177); assay: Cytochrome P450 Family 1 Subfamily A Member 2 (CYP1A2) small molecule antagonists: luciferase reporter qHTS assay (AID 1671199); further: nearly all actives have a fitted effect of over 50% in size
# Sequence of Cytochrome P450 1A2 (Homo sapiens) (P05177 whole entry, looked up): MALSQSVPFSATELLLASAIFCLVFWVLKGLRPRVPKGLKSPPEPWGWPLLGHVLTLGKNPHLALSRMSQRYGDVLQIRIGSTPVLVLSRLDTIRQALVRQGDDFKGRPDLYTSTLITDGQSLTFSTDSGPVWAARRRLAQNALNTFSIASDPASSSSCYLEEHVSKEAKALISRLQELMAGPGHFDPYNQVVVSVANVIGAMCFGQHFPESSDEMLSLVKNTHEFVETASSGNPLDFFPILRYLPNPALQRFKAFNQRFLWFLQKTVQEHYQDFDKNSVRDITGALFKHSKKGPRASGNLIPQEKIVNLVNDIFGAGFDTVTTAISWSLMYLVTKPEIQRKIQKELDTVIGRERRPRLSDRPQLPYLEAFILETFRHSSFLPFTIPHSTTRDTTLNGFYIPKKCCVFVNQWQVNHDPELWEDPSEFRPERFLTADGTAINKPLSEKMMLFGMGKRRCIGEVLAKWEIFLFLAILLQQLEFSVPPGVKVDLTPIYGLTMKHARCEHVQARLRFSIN
# How it was run: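 Enzymatic CYP1A2 assay, human, luminescent: 10 min compound–enzyme–substrate preincubation, 1 h NADPH-dependent turnover, 20 min detection step, room temperature throughout. Reduced light indicates lower CYP1A2 activity.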
# [5] = molecular target: Voltage-gated inwardly rectifying potassium channel KCNH2 (Homo sapiens) (UniProt Q12809); assay: Human Ether-a-go-go-Related Gene (hERG) channel small molecule antagonists: fluorescence cell-based qHTS assay (AID 1671200); further: nearly all actives have a fitted effect of over 50% in size
# Sequence of Voltage-gated inwardly rectifying potassium channel KCNH2 (Homo sapiens) (Q12809 whole entry, looked up): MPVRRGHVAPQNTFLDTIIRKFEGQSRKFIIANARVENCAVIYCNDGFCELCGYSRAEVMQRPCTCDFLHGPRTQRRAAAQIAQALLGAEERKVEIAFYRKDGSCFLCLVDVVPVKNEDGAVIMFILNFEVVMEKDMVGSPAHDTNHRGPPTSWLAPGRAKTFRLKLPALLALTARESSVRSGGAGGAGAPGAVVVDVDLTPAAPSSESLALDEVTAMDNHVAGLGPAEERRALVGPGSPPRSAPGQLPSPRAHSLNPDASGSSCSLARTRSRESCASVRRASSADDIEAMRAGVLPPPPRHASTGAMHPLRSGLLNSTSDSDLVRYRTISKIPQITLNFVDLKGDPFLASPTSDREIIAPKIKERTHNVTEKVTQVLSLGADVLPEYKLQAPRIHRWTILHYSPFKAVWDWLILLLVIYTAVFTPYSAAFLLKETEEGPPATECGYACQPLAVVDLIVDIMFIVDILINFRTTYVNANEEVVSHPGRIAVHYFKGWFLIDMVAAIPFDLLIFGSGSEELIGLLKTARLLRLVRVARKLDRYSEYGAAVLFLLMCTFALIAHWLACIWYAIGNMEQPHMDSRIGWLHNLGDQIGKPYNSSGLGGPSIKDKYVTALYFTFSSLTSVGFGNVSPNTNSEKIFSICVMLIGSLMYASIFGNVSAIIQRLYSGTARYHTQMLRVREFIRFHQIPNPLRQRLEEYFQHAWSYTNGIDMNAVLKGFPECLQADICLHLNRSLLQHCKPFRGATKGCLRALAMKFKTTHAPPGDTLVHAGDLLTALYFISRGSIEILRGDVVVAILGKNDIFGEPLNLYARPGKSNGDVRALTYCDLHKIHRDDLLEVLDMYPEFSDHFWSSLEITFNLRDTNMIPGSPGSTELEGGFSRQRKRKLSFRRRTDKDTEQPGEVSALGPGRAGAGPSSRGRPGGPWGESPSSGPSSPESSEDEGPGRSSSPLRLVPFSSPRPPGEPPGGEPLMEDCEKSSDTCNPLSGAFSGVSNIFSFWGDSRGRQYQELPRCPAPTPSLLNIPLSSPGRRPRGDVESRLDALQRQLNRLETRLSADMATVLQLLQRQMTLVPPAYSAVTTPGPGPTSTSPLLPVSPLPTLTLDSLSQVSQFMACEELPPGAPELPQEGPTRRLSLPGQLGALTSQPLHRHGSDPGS
# How it was run: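 Kinetic two-minute fluorescence traces, sampled at 1 s, were collected following thallium stimulus of U2OS cells (1000 per well) that had been cultured overnight at 37 C and loaded with FluxOR II.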
# [6] = molecular target: Cytochrome P450 3A4 (Homo sapiens) (UniProt P08684); assay: Cytochrome P450 Family 3 Subfamily A Member 4 (CYP3A4) small molecule antagonists: luciferase reporter qHTS assay (AID 1671201); further: nearly all actives have a fitted effect of over 50% in size
# Sequence of Cytochrome P450 3A4 (Homo sapiens) (P08684 whole entry, looked up): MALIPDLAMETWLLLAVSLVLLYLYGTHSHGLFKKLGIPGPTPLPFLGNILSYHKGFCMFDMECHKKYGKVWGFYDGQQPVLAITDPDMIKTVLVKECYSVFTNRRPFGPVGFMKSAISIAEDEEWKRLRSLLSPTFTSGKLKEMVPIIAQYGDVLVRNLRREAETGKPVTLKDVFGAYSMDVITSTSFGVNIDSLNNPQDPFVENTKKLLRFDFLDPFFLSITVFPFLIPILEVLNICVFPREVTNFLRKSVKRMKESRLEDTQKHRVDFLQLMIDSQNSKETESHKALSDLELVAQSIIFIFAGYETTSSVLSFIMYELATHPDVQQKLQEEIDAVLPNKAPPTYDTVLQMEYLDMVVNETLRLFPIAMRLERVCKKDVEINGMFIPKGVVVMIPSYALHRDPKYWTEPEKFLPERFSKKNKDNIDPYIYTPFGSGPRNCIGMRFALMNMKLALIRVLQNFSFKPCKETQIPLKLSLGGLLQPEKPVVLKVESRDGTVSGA
# How it was run: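 Proluciferin-to-luciferin conversion by CYP3A4, NADPH-regenerated, 1 h RT; luminescence read as RLU. Ketoconazole as control.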
# Potency means the concentration at half of the fitted maximal effect.
Structure (SMILES),Potency [1],Potency [2],Potency [3],Potency [4],Potency [5],Potency [6]
FC(F)(F)C(Cl)(Cl)Cl,inactive,inactive,inactive,inactive,inactive,inactive
O=[N+]([O-])c1nccn1CO[C@@H](CO)[C@H](O)CO,38.9 µM (active),inactive,inactive,inactive,inactive,inactive
CC(=O)OC(C)OC(C)=O,inactive,inactive,inactive,–,inactive,inactive
CCCCCCCCCC/C=C/C#N,inactive,inactive,inactive,–,inactive,inactive
C=CCCC=C,inactive,inactive,inactive,–,inactive,inactive
CCOC(=O)COc1ccc2c(c1)CC(NCC(O)c1cccc(Cl)c1)CC2 (stereo not drawn),0.452 µM (active),45.2 µM (active),35.9 µM (active),inactive,1.39 µM (active),inactive
O=C1Nc2ccc([N+](=O)[O-])cc2C1=O,7.09 µM (active),5.63 µM (active),35.5 µM (active),–,inactive,–
CCOC(=O)NCCC[Si](OCC)(OCC)OCC,inactive,inactive,inactive,inactive,inactive,39.9 µM (active)
O=Cc1ccc(F)c(Br)c1,inactive,inactive,inactive,35.6 µM (active),inactive,inactive
CC1=NN(c2cc(Cl)c(S(=O)(=O)O)cc2Cl)C(=O)C1N=Nc1ccc(S(=O)(=O)O)cc1 (stereo not drawn),inactive,inactive,inactive,inactive,inactive,inactive
CCN(CC)CCOc1ccc(Cc2ccccc2)cc1,9.77 µM (active),0.55 µM (active),inactive,–,7.56 µM (active),inactive
CC(C)C(=O)OCC(C)(C)C(O)C(C)C (stereo not drawn),inactive,inactive,inactive,–,inactive,inactive
NNS(=O)(=O)c1ccc(Oc2ccc(S(=O)(=O)NN)cc2)cc1,inactive,10 µM (active),5.03 µM (active),inactive,inactive,inactive
Cc1ccc(C=O)s1,inactive,inactive,inactive,–,inactive,inactive
CNCCC(Oc1ccccc1OC)c1ccccc1 (stereo not drawn),0.977 µM (active),inactive,inactive,–,8.49 µM (active),–
Cc1ccc([N+](=O)[O-])c(N)c1,inactive,38.9 µM (active),inactive,24.6 µM (active),inactive,inactive
CN(C)Cc1ccccc1,18 µM (active),inactive,inactive,–,inactive,inactive

Structure (SMILES),Potency [1],Potency [2],Potency [3],Potency [4],Potency [5],Potency [6]
CC(C)Nc1nc(N)nc(Cl)n1,inactive,inactive,–,–,inactive,inactive
COc1cc(N)c(Cl)cc1C(=O)NC1CCN(Cc2ccccc2)CC1,0.0309 µM (active),–,inactive,inactive,16.9 µM (active),1.55 µM (active)
COc1ccccc1N1CCN(CCCNc2cc(=O)n(C)c(=O)n2C)CC1,11 µM (active),–,inactive,inactive,inactive,inactive
Cc1cc(NS(=O)(=O)c2ccc(N)cc2)nc(C)n1,inactive,–,inactive,inactive,inactive,inactive
O=C1CCN(c2ccccc2)N1,35.7 µM (active),–,8 µM (active),35.7 µM (active),inactive,35.7 µM (active)
C=C(C)C(=O)OCCOP(=O)(O)O,inactive,–,inactive,inactive,inactive,inactive
CCc1nnc(NS(=O)(=O)c2ccc(N)cc2)s1,inactive,inactive,–,inactive,inactive,–
CC(C)c1ccccc1,inactive,–,inactive,inactive,inactive,inactive
CCCCCCCCc1ccc(S(=O)(=O)O)cc1,inactive,inactive,–,–,inactive,inactive
OCC(CBr)(CBr)CBr,inactive,inactive,–,–,inactive,inactive
COc1ccccc1OCC(O)COC(N)=O (stereo not drawn),inactive,–,inactive,inactive,inactive,inactive
CCN(CC)CC1CCCCN1CC(=O)N1c2ccccc2C(=O)Nc2cccnc21 (stereo not drawn),inactive,inactive,–,inactive,–,6.92 µM (active)
COc1ccc(S(=O)(=O)Nc2nnc(CC(C)C)s2)cc1,inactive,–,9.77 µM (active),inactive,inactive,inactive
CO[C@@]1(NC(=O)CSCC#N)C(=O)N2C(C(=O)O)=C(CSc3nnnn3C)CS[C@@H]21,inactive,inactive,–,24.5 µM (active),inactive,inactive
CN1CCN(C2=Nc3ccccc3Oc3ccc(Cl)cc32)CC1,4.9 µM (active),8.71 µM (active),–,inactive,16.9 µM (active),–
CN1CCC[C@@H]1Cc1c[nH]c2ccc(CCS(=O)(=O)c3ccccc3)cc12,13.8 µM (active),–,17.4 µM (active),inactive,–,–
O=c1[nH]c(=O)n([C@H]2C[C@H](O)[C@@H](CO)O2)cc1C(F)(F)F,inactive,–,inactive,inactive,inactive,inactive
